The values below come from PubChem BioAssay AID686979 (National Center for Advancing Translational Sciences (NCATS), 2013).

Each structure is given as a SMILES string. Out of some 420,000 compounds screened, about 50,000 (12%) were called active. Not shown: some 26% with an inconclusive outcome. For the sample, actives were picked, then their nearest neighbours and some compounds at random. A number with no mark means an inactive call. Calls come from the whole dose curve; as a rule, active = well fitted inhibition curve with a large enough effect; inconclusive = small, poorly fitted or top-dose-only effect; inactive = flat fitted curve, though single readings scatter.
% is set by controls: 0 for no effect and ±100 for the full control effect; potency is the fitted concentration of half-maximal effect.

The nature of this assay: qHTS for Inhibitors of human tyrosyl-DNA phosphodiesterase 1 (TDP1): qHTS in cells in presence of CPT. Note: nearly all actives have a fitted effect of over 55% in size. The conditions noted are these: chicken DT40 Tdp1-/-;hTDP1 cells + 20 nM CPT, ATP luminescence, 48 h; series mostly up to 46.2 µM; activity change, negative = growth inhibition: at the top concentration. In short, it runs like this:
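Chicken DT40 Tdp1-/- cells stably complemented with human TDP1 were seeded at 400 cells/well in medium containing 20 nM camptothecin, exposed to pin-transferred compounds, and grown at 37 °C for at least 48 hr. Viability was read as ATP luminescence.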
Consider `COc1ccc(C(=O)NCC[N+](C)(C)C)cc1`, for which the “activity change, negative = growth inhibition” value was 2.69%. Take `O=C(Cc1ccc(Cl)cc1)c1ccccc1`: the “activity change, negative = growth inhibition” value is 3.05%. `COc1ccc(CCNS(=O)(=O)c2ccc(Cl)s2)cc1OC`: the “activity change, negative = growth inhibition” value is -20.2%. As to `Cc1cc(Br)ccc1NC(=S)NC1CCCC1`, the “activity change, negative = growth inhibition” value was -25.2%. On the same count and under the same terms, the result for `Cc1ccc(-c2nc(Cn3c(=O)cc(-c4ccccc4)c4c(C)nn(C)c43)c(C)o2)cc1` reads -16.3%.

As to `COc1ccc(-c2ccc(CN3C(CC(C)C)C(=O)N(Cc4cn(CC5CCCCC5)nn4)CCS3(=O)=O)cc2)cn1` (configuration not stated), the Potency is 20.6 µM (active). In the case of `CC(=O)Nc1ccc(NC(=O)COC(=O)c2ccccc2C(=O)c2ccccc2)cc1`, the “activity change, negative = growth inhibition” value is -29.4%. Take `COc1ccccc1C(=O)NNC(=O)c1ccc(NC(=O)c2ccccc2)cc1`: the “activity change, negative = growth inhibition” value was -24.4%. On to `Cc1c(Cl)cccc1NC(=O)C1CCCN(C(=O)c2cnn(-c3ccccc3)c2-n2cccc2)C1` (configuration not stated), for which the Potency is 23.1 µM (active). Regarding `Cc1onc(C(=O)NN)c1-c1csc(COc2ccccc2)n1`, the “activity change, negative = growth inhibition” value is 7.79%. Turning to `CCOC(=O)c1c(S(=O)(=O)N2CCCC(C(=O)NCc3ccc(F)cc3)C2)c(C)n(CC)c1C` (configuration not stated), the “activity change, negative = growth inhibition” value is -14.2%. Take `CC1CCN(CCC(=O)Nc2ccccc2)CC1`: the “activity change, negative = growth inhibition” value was -1.21%. Consider `COC(=O)Cc1ccc(NC(=S)NCc2ccccc2)cc1`, for which the “activity change, negative = growth inhibition” value was -1.18%.

For the compound `CC1CN(Cc2ccco2)C(=S)N(c2ccccc2)C1=O` (configuration not stated), the “activity change, negative = growth inhibition” value is 0.62%. For the compound `O=C1/C(=C/c2ccc3c(c2)OCO3)CCC/C1=C\c1ccc2c(c1)OCO2`, the “activity change, negative = growth inhibition” value is -23.1%. As for `Cc1cc(NC(=O)[C@H](C)NC(=O)c2ccco2)ccc1Br`, the “activity change, negative = growth inhibition” value was -7.75%.

`Cc1cccc(OCCC(=O)OCc2csc(CC(=O)Nc3ccccc3C)n2)c1`: the “activity change, negative = growth inhibition” value was -16.9%. For `Cc1c(NC(=S)NCc2ccc(F)cc2)cccc1[N+](=O)[O-]`, the Potency is 20.6 µM (active). Turning to `COc1ccc(C2CC(=O)NC(=O)C2)cc1`, the “activity change, negative = growth inhibition” value is 7.32%. For the compound `C=CCn1c(CNS(=O)(=O)c2ccc(Br)cc2)nnc1SC`, the “activity change, negative = growth inhibition” value was -1.07%. Regarding `O=c1/c(=C/c2ccc(CNS(=O)(=O)c3ccccc3)o2)sc2n1CCN=2`, the “activity change, negative = growth inhibition” value is -26.8%. Same read-out and setting: the result for `O=C(NCc1cccnc1)c1cc(S(=O)(=O)N2CCOCC2)c(Cl)cc1Cl` reads 4.04%; that for `Cc1cccc(N2CC(C(=O)Nc3ccccc3N3CCCC3)CC2=O)c1C` (configuration not stated), 9.32%; that for `CCOC(=O)c1cc2c(n(-c3ccc(C)cc3)c1=O)CCCC2=O`, -0.219%.

Turning to `O=C(CN1CCN(C2CCCCC2)CC1)Nc1ccccc1N1CCCCC1`, the Potency is 29.1 µM (active). Take `O=C(c1ccncc1)N1CCC2(CCCN(C(c3ccccc3)c3ccccc3)C2)CC1`: the Potency is 16.4 µM (active). On to `Cc1cccc2c(=O)n3c(nc12)CCCCC3`, for which the “activity change, negative = growth inhibition” value was -29.8%. As to `c1ccc(-c2noc(-c3cccs3)n2)nc1`, the Potency was 8.2 µM (active). Consider `COc1cccc(-c2nc3nc(C)cc(C)n3c2NC2CCCCC2)c1`, for which the Potency is 18.4 µM (active). `CN(C)c1ccc(CNC(=O)CN2C(=O)COc3ccc(S(=O)(=O)N4CCCC4)cc32)cc1`: the “activity change, negative = growth inhibition” value was 0.598%.

Turning to `CC(OC(=O)c1ccc(-n2cnnn2)cc1)C(=O)NCc1ccccc1` (configuration not stated), the “activity change, negative = growth inhibition” value is 2.67%.

As to `Cc1cc(C)c(S(=O)(=O)c2ccc(F)cc2C)c(=O)[nH]1`, the “activity change, negative = growth inhibition” value was -5.32%.

For the compound `Cc1nc2cnc(Nc3ccccc3)nc2n(C[C@H]2CCCO2)c1=O`, the “activity change, negative = growth inhibition” value is 5.94%.

For `COc1cc(CCN=Cc2ccccc2O)c([N+](=O)[O-])cc1OC`, the “activity change, negative = growth inhibition” value is 9.53%.

Regarding `O=C(Oc1ccc(-c2nc(-c3ccccn3)no2)cc1)c1ccccc1`, the Potency was 8.2 µM (active).

On to `COc1ccc(C)cc1N(CC(=O)NC(C)c1ccccc1)S(C)(=O)=O` (configuration not stated), for which the “activity change, negative = growth inhibition” value is 6.36%. The same measure, in the same setting: the result for `Cc1ccc(NC(=O)Cn2cnc3c(OCc4ccccc4)ncnc32)cc1C` reads -10.5%. On the same count and under the same terms, the result for `COc1cc(/C=C2/C(=O)NN(c3ccc(F)cc3)C2=O)cc([N+](=O)[O-])c1O` reads -6.31%; that for `O=C(C1CCCO1)N1CCN(S(=O)(=O)c2ccc(Br)cc2)CC1` (configuration not stated), -5.03%. For `O=C(CSc1nc2[nH]c(=O)[nH]c(=O)c2s1)Nc1cccc(F)c1`, the “activity change, negative = growth inhibition” value was 0.666%. Turning to `CO[C@@H]1[C@@H](OC(N)=O)[C@@H](O)C(Oc2ccc3c(O)c(NC(=O)c4ccc(O)c(CC=C(C)C)c4)c(=O)oc3c2C)OC1(C)C` (some centres not stated), the “activity change, negative = growth inhibition” value is 5.01%. Regarding `CCN(Cc1ccccc1)C(=O)c1cn(-c2cccc(OC)c2)c(=O)c2ccccc12`, the Potency was 18.4 µM (active). Consider `Clc1ccc(-c2csc(-c3ccncc3)n2)cc1`, for which the “activity change, negative = growth inhibition” value was 5.47%. For the compound `COc1ccc(C(CNC(=O)COc2ccc([N+](=O)[O-])cc2)N2CCCCC2)cc1` (configuration not stated), the “activity change, negative = growth inhibition” value is -15.2%.

Regarding `COc1ccc(/C=C/C(=O)c2cc(Br)ccc(=O)c2O)cc1`, the Potency was 14.6 µM (active). Consider `CC(=O)c1ccccc1NC(=O)C1CC(=O)N(c2ccc3c(c2)OCCO3)C1` (configuration not stated), for which the “activity change, negative = growth inhibition” value was 0.743%. Take `COc1ccc(C2NC(=O)N(C)C3=C2C(=O)N(c2ccc(C(=O)O)cc2)C3)cc1` (configuration not stated): the “activity change, negative = growth inhibition” value is -7.11%. Consider `Cc1cccc(NC(=S)NC(=O)c2ccc(Br)o2)c1`, for which the “activity change, negative = growth inhibition” value is 0.885%. Regarding `COC(=O)c1ccc(CSc2ccc(S(=O)(=O)N3CCCCC3)cn2)cc1`, the “activity change, negative = growth inhibition” value was -1.22%. On the same count and under the same terms, then `COc1ccccc1C1CN(Cc2ccccc2O)Cc2ccccc2O1` (configuration not stated), with -2.83% [at 9.04 µM]. `O=C(NN=CC=Cc1ccccc1)C(O)C(O)C(=O)NN=CC=Cc1ccccc1` (configuration not stated): the “activity change, negative = growth inhibition” value was 13.1%. Consider `CCC1(C2CCN(C(=O)c3cccc(F)c3F)CC2)NC(=O)N(CCc2scnc2C)C1=O` (configuration not stated), for which the “activity change, negative = growth inhibition” value was 9.29%.
